UHRF1 MBD2 ctr: human UHRF1 methylated DNA binding inhibitors | Q96T88 | UHRF1 binding to methylated oligo, TR-FRET | inhibition, % at 4.4 µM | 370,000 tested, 0.75% active | AID 687016;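 note: UHRF1 SRA domain binding a hemimethylated CpG hairpin DNA probe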
LEDGF integ inh: blocks HIV-1 LEDGF/p75-dependent DNA integration | TR-FRET IN-LEDGF/p75 DNA integration, Eu/Cy5 | inhibition, % at 3.7 µM | 370,000 tested, 0.64% active;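 active = inhibition above the screen-wide mean plus 3 SD, cut at about 13% in these data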;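 note: signal is the Cy5 over europium emission ratio at 671 and 618 nm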
Casp6 inh: inhibitors of human caspase-6 | 350,000 tested, 0.53% active | inhibition, % at 12.5 µM | purified caspase-6, Z-VEID-R110 cleavage fluorescence;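 active = mean inhibition across replicates at least about 35%, with every replicate also reaching that limit, limit read from the data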
MBD2 DNA inh: inhibitors of human MBD2 binding to methylated oligonucleotide; inhibition, % at 4.4 µM; TR-FRET; 370,000 tested, 0.31% active; in the data active = inhibition above about 13%
UHRF1 ctr MBD2: inhibits human UHRF1 binding to methylated oligonucleotide, MBD2 counter-screen | shares compounds with MBD2 DNA inh | TR-FRET | inhibition, % at 4.4 µM | 1,000 tested, 25% active;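 note: UHRF1 SRA domain binding a labeled hemimethylated CpG hairpin DNA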
MBD2 DBD conf: MBD2-DBD methyl-DNA binding inhibition, TR-FRET confirmation | inhibition, % at 4.4 µM | AID 720531 | TR-FRET MBD2-DBD binding to methylated oligonucleotide | 1,000 tested, 26% active | shares compounds with MBD2 DNA inh; in the data active = inhibition above about 14%
Large screens that a line does not name were inactive (follow-up assays come after a bar, where shown). This is a sample that favours compounds with a hit; in the whole collection about 1.4% have one here. Cut-off read from the data, not from the text of the source, unless noted: active = inhibition above about 21%; inactive = the rest.

COc1ccccc1C(=O)NC(CCSC)C(=O)NCC(c1cccs1)N(C)C (configuration not stated)	MBD2 DNA inh 14 | UHRF1 ctr MBD2 inactive | MBD2 DBD conf inactive
CCN(CC)C(=O)c1csc([C@@H]2O[C@H](CO)[C@H](O)[C@H](O)[C@H]2O)n1	MBD2 DNA inh 26 | UHRF1 ctr MBD2 inactive | MBD2 DBD conf inactive
CC(C)CNc1ccc2c(c1)OC[C@H](C)NS2(=O)=O	UHRF1 MBD2 ctr 21, MBD2 DNA inh 13 | UHRF1 ctr MBD2 inactive | MBD2 DBD conf inactive
CCCc1nc2c(C)cc(Br)cn2c1Cc1ccccc1	UHRF1 MBD2 ctr 22, MBD2 DNA inh 13 | UHRF1 ctr MBD2 inactive | MBD2 DBD conf inactive
CC(C)CC#Cc1cnc2c(c1)C(=O)N([C@H](C)CO)C[C@@H](C)[C@H](CN(C)Cc1ccc(C(=O)O)cc1)O2	none (no result: UHRF1 MBD2 ctr, LEDGF integ inh, MBD2 DNA inh)
COC(=O)[C@]12C[C@H](CC(=O)NCC3CCCCC3)C(=O)N(Cc3ccccc3)C1=C[C@H](C(C)(C)C)O[C@@H]2C	UHRF1 MBD2 ctr 24.1, MBD2 DNA inh 19.6 | UHRF1 ctr MBD2 inactive | MBD2 DBD conf inactive
O=C(c1cc(-c2ccco2)nc2ccccc12)N1CCN(Cc2ccccc2)CC1	none
O=C(O)c1cccc(Sc2cc(Cl)ccc2C(=O)O)c1	MBD2 DNA inh 13 | UHRF1 ctr MBD2 inactive | MBD2 DBD conf inactive
CO[C@H]1CN(C)C(=O)c2cc(NC(=O)c3ccccc3F)ccc2OC[C@H](C)N(C)C[C@H]1C	none (no result: UHRF1 MBD2 ctr, LEDGF integ inh, MBD2 DNA inh)
CC1=C(C(=O)N(C)C)CC(CC(=O)NC(c2ccccc2)c2ccccc2)C(=O)N1Cc1ccc(F)cc1 (configuration not stated)	UHRF1 MBD2 ctr 24, MBD2 DNA inh 14 | UHRF1 ctr MBD2 inactive | MBD2 DBD conf inactive
C[C@@H]1CN([C@@H](C)CO)C(=O)c2cccc(NC(=O)c3ccc(-c4nccs4)cc3)c2O[C@@H]1CN(C)S(C)(=O)=O	none (no result: UHRF1 MBD2 ctr, LEDGF integ inh, MBD2 DNA inh)
COc1ccc(C(C)=O)cc1COC(=O)c1ccc2c(c1)OCO2	MBD2 DNA inh 14 (no result: Casp6 inh) | UHRF1 ctr MBD2 inactive | MBD2 DBD conf inactive
C[C@H](CO)N1C[C@H](C)[C@H](CN(C)C(=O)C2CCCCC2)Oc2cc(C#CC(C)(C)O)ccc2S1(=O)=O	none (no result: UHRF1 MBD2 ctr, LEDGF integ inh, MBD2 DNA inh)
COc1ccc(C)cc1NC(=O)c1cccc(C(=O)Nc2cc(C)ccc2OC)c1	MBD2 DNA inh 74 | UHRF1 ctr MBD2 inactive | MBD2 DBD conf inactive
Cc1ccc(C)c2[nH]c(=O)c(CN(CCN3CCOCC3)Cc3nnnn3CC3CCCO3)cc12 (configuration not stated)	MBD2 DNA inh 17.7 (no result: Casp6 inh) | UHRF1 ctr MBD2 inactive | MBD2 DBD conf inactive
O=C(Oc1ccc2c(c1)OCO2)c1cc2c(s1)CCC2	UHRF1 MBD2 ctr 35, MBD2 DNA inh 25 (no result: Casp6 inh) | UHRF1 ctr MBD2 36 | MBD2 DBD conf 28
C[C@H]1CN([C@@H](C)CO)C(=O)c2cccc(NS(=O)(=O)c3ccccc3)c2O[C@@H]1CN(C)Cc1ccc(-c2ccccc2)cc1	none (no result: UHRF1 MBD2 ctr, LEDGF integ inh, MBD2 DNA inh)
Cc1ccc(/C=C2\Oc3c(ccc(O)c3CN3CCN(CCO)CC3)C2=O)cc1	none
CC1Sc2ccccc2N(Cc2ccc(OC(F)(F)F)cc2)C1=O (configuration not stated)	MBD2 DNA inh 25.7 | UHRF1 ctr MBD2 inactive | MBD2 DBD conf inactive
C[C@H](CO)N1C[C@H](C)[C@H](CN(C)C(=O)c2ccncc2)Oc2ncc(C#CC3CCCCC3)cc2C1=O	none (no result: UHRF1 MBD2 ctr, LEDGF integ inh, MBD2 DNA inh)
CSc1nc2ccccc2n1Cc1cccc([N+](=O)[O-])c1	MBD2 DNA inh 16.2 | UHRF1 ctr MBD2 inactive | MBD2 DBD conf inactive
CCCCn1c(SCC(=O)Nc2sc3c(c2C(N)=O)CCC3)nnc1-c1ccccc1	MBD2 DNA inh 13 (no result: Casp6 inh) | UHRF1 ctr MBD2 inactive | MBD2 DBD conf inactive
COc1cccc(N/N=C/c2cccc(Br)c2O)c1	none
CN1CCC(N2CCN(C3CN(Cc4cn(Cc5cccc(C(F)(F)F)c5)nn4)S(=O)(=O)C3)CC2)CC1 (configuration not stated)	UHRF1 MBD2 ctr 23, MBD2 DNA inh 14 | UHRF1 ctr MBD2 inactive | MBD2 DBD conf inactive
COc1ccc(NC(=O)N[C@@H]2CC[C@H](CCn3cc(C4(O)CCCC4)nn3)O[C@H]2CO)cc1	none (no result: UHRF1 MBD2 ctr, LEDGF integ inh, MBD2 DNA inh)
